# From PubChem BioAssay (NCATS)
# Inconclusive results are not listed. Unmarked numbers belong to inactive results. Calls of active or inactive are those of the source. The call rests on the fitted dose curve; in most records, active means well fitted inhibition curve with a large enough effect; inconclusive means small, poorly fitted or top-dose-only effect; inactive means flat fitted curve, though single readings scatter.
# Assay: Cytometry Cell-Based qHTS for Inhibitors of the mTORC1 Signaling Pathway in MEF cells (AID 2668);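 on activity change, negative = inhibition: Tsc2-/- p53-/- mouse embryonic fibroblasts stably re-expressing wild-type Tsc2; percent cells positive for phospho-rpS6 Ser235/236 relative to propidium iodide stain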
# Conditions: mTORC1 pathway readout; series mostly up to 38.3 µM; activity change, negative = inhibition: at the top concentration
# Text: NIH Molecular Libraries Probe Production Centers Network [MLPCN]
# NIH Chemical Genomics Center [NCGC]
# Assay Submitter (PI): Blenis, John; Hoffman, Greg; Harvard University
# NCGC Assay Overview: The mammalian target of rapamycin (mTOR) is an intracellular serine/threonine kinase Aberrant regulation of mTOR signaling plays a causative role in a number of human diseases, including cancer, benign tumors such as lymphangioleiomyomatosis (LAM) and Tuberous Sclerosis Complex (TSC), and metabolic diseases such as diabetes and obesity. This project aims to identify inhibitors of ribosomal protein S6 (rpS6) phosphorylation. The phosphorylation of rpS6 is a key event downstream of mTOR activation. The assay uses a phospho-specific antibody of phospho-rpS6 to detect inhibitors of mTOR activation. Mutations in the Tsc1 and Tsc2 genes are the underlying genetic lesions responsible for TSC, causing constitutive activation of the mTORC1 pathway and leading to profound effects on cell metabolism. Aberrant metabolism in cancer has recently received significant attention as a target to develop therapeutic agents in the treatment of cancer.1 As Tsc2-/- cells have lost the ability to respond to energy and growth factor deprivation, these cells are unable to properly down regulate cellular biosynthetic processes in response to metabolic stress, and are thus extremely sensitive to glucose deprivation-induced death.2 A central goal of this project is to explore the unique cell survival and metabolic properties of cells with Tsc1 or Tsc2 by screening for compounds that selectively target the Tsc2-/- MEFs by screening both Tsc2-/- and WT MEF cell lines. We hope to better understand these aspects of TSC physiology in order to exploit them for therapeutic benefit.
# NCGC Acumen Assay Protocol:
# For quantitative high throughput analysis of mTORC1 signaling, we developed a cell-based assay for immuno-fluorescence based detection of rpS6 phosphorylation on the Acumen Explorer that will be used a platform for the primary small molecule screen. Mouse embryonic fibroblasts (MEFs) are cultured in 1536-well plates using DMEM + 10% FBS. Twenty-four hrs after plating, test compounds (solubilized in DMSO) are delivered and incubated with the cells for 24 hrs at 37 degree Celsius. Following the incubation, media with compound is aspirated and the cells are fixed in 4% paraformaldehyde (PFA) containing PBS + 0.2% TX-100. Next, PFA is aspirated, cells are washed two times with PBS plus 0.2% TX-100 and the cells are blocked for 1 hr at room temperature (blocking buffer: LiCOR Blocking Buffer plus 0.2% TX-100). This is followed by aspiration and staining with Alexa-488 conjugated-phospho-rpS6 Ser235/236 antibody for 2 hours at room temperature (Cell Signaling Technology # 4803, 1:50 dilution in blocking buffer). Cells are washed two times with PBS plus 0.2% TX-100, and stained with 10 uM propidium iodide (PI) for 20-25 minutes for cell number measurement (1:500 dilution of Hoescht staining is also added for IN Cell imaging). The plates are scanned on the Acumen Explorer laser scanning instrument (TTP Labtech) using the 488nm laser for simultaneous excitation of the Alexa-488 and PI. The fluorescence emission from the Alexa-488 conjugated rpS6 phospho-235/236 antibody staining is selected using a […] band pass filter. Fluorescence emission from the PI stain is selected using a 575-640 nm band pass filter. The normalized phospho-S6 staining is calculated as the ratio of the integrated Alexa 488 intensity divided by the integrated PI intensity for the single concentration rapamycin control (7.5 nM) and DMSO columns. […] Inhibition of the pathway is defined based on the normalized phospho-S6 intensity in rapamycin treated cells. […]
# Potency means the concentration at half of the fitted maximal effect.
Structure (SMILES),"activity change, negative = inhibition",Potency
Cn1c(=O)c2[nH]cnc2n(C)c1=O,-17.3%,–
Cc1cnc(C(=O)NCCc2ccc(S(=O)(=O)NC(=O)NC3CCCCC3)cc2)cn1,4.31%,–
Clc1ccccc1C(c1ccccc1)(c1ccccc1)n1ccnc1,-2.21%,–
Clc1ccc2nsnc2c1NC1=NCCN1,-22.6%,–
CCC1(C)CC(=O)NC1=O (stereo not given),-3.15%,–
CCOC(=O)c1ncn2c1CN(C)C(=O)c1cc(F)ccc1-2,8.71%,–
CCOC(=O)C(C)(C)Oc1ccc(Cl)cc1,8.49%,–
CN1CCC(=C2c3ccccc3CC(=O)c3sccc32)CC1,-4.88%,–
Cn1ccc2cc3c(cc21)CCN3C(=O)Nc1cccnc1,5.36%,–
Cc1cn([C@H]2C=C[C@@H](CO)O2)c(=O)[nH]c1=O,2.59%,–
CC(C)C(=O)Nc1ccc([N+](=O)[O-])c(C(F)(F)F)c1,-12.1%,–
Cn1cnc2c1c(=O)[nH]c(=O)n2C,1.39%,–
Cc1cc(C(C)(C)C)cc(C)c1CC1=NCCN1,2.92%,–
CC(C)(Oc1ccc(C2CC2(Cl)Cl)cc1)C(=O)O (stereo not given),-0.908%,–
NC(=O)NO,-28.1%,–
CC(C)NCC(O)c1ccc(O)c(O)c1 (stereo not given),–,13.1 µM (active)
NC(=O)OCC(COC(N)=O)c1ccccc1,-3.88%,–
CC(C(=O)O)c1cccc(C(=O)c2ccccc2)c1 (stereo not given),1.41%,–
CN1C(C(=O)Nc2ccccn2)=C(O)c2ccccc2S1(=O)=O,-0.553%,–
NCCCCCC(=O)O,1.59%,–

Structure (SMILES),"activity change, negative = inhibition",Potency
CN(C)c1nc(N(C)C)nc(N(C)C)n1,8.8%,–
O=c1c(O)c(-c2ccc(O)c(O)c2)oc2cc(O)cc(O)c12,-15%,–
CN1CCN2c3ccccc3Cc3ccccc3C2C1 (stereo not given),3.22%,–
CC1COc2c(N3CCN(C)CC3)c(F)cc3c(=O)c(C(=O)O)cn1c23 (stereo not given),1.4%,–
Nc1nnc(-c2cccc(Cl)c2Cl)c(N)n1,3.84%,–
Cc1ccc(C(=O)Nc2ccc(S(=O)(=O)O)c3cc(S(=O)(=O)O)cc(S(=O)(=O)O)c23)cc1NC(=O)c1cccc(NC(=O)Nc2cccc(C(=O)Nc3cc(C(=O)Nc4ccc(S(=O)(=O)O)c5cc(S(=O)(=O)O)cc(S(=O)(=O)O)c45)ccc3C)c2)c1,3.86%,–
Cc1cc(C(C)(C)C)c(O)c(C)c1CC1=NCCN1,-6.94%,–
COc1ccc(CCN(C)CCCC(C#N)(c2ccc(OC)c(OC)c2)C(C)C)cc1OC (stereo not given),-6.12%,–
O=C(C1CCCCC1)N1CC(=O)N2CCc3ccccc3C2C1 (stereo not given),4.01%,–
COc1ccc2[nH]cc(CCNC(C)=O)c2c1,3.38%,–
CC(C)Cc1ccc(C(C)C(=O)O)cc1 (stereo not given),-6.57%,–
Nc1nc2c(ncn2COC(CO)CO)c(=O)[nH]1,4.84%,–
Clc1ccc(C(c2ccccc2Cl)C(Cl)Cl)cc1 (stereo not given),-10.3%,–
Nc1ccn([C@H]2CC[C@@H](CO)O2)c(=O)n1,1.58%,–
C[C@H]1c2cccc(O)c2C(O)=C2C(=O)[C@]3(O)C(O)=C(C(N)=O)C(=O)[C@@H](N(C)C)[C@@H]3[C@@H](O)[C@@H]21,1.05%,–
O=C1N(c2ccccc2)c2ccccc2C1(Cc1ccncc1)Cc1ccncc1,-2.95%,–
Cc1ccccc1N1C(=O)c2cc(S(N)(=O)=O)c(Cl)cc2NC1C (stereo not given),6.35%,–
Cn1c(=O)c2c(ncn2C)n(C)c1=O,-1.94%,–
O=C(c1ccc(F)cc1)C1CCN(CCn2c(=O)[nH]c3ccccc3c2=O)CC1,2.99%,–
CC(COc1ccccc1)N(CCCl)Cc1ccccc1 (stereo not given),0.112%,–
